Screening data (PubChem)
HP1b chromo inh – inhibitors of HP1-beta chromodomain binding to methylated histone tails; 390,000 compounds, 0.56% hits; AlphaScreen HP1-beta / biotin-H3K9me3 peptide binding; AID 540317; P83916; Potency, µM (doses to about 114 µM), actives largely listed as inhibitors; also: nearly all actives have a fitted effect of over 70% in size
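Compound inhibition of the preformed complex between 50 nM HP1-beta and 50 nM biotinylated H3K9me3 peptide was read by AlphaScreen. Buffer was PBS pH 7.4 with 0.01% Tween-20. Incubations ran 30 min at room temperature, with 10 ug/mL donor/acceptor beads.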
PI5P4Ka inh – PI5P4K alpha (human) kinase inhibition | P48426 | PI5P4Kalpha enzyme, ADP-Glo luminescence, 60 min; hits give low values | max response, % | 330,000 compounds, 1.2% hits | AID 652105; active = max response of -50% or lower; inconclusive = between -30% and -50%; inactive = -30% or higher; also: value at the top dose of about 77 µM
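Controls without substrate or without enzyme flank wells where PI5P4Kalpha converts substrate using 5 microM ATP (final). Incubation lasts 60 minutes at room temperature; ADP formed is read by ADP-Glo luminescence.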
JMJD2E inh – blocks human JMJD2E demethylase activity. B2RXH2. JMJD2E catalytic domain, FDH-coupled NADH fluorescence (FDH is formaldehyde dehydrogenase). Potency, µM (titrated, usually from 57.1 µM), most hits filed as inhibitors. 230,000 compounds, 1.6% hits; active = well fitted inhibition curve with a large enough effect, not every such curve was filed as active; inconclusive = small, poorly fitted or top-dose-only effect, or another doubt; inactive = no such curve, though single readings can be large or run the other way; also: nearly all actives have a fitted effect of over 50% in size
JMJD2A Tudor inh – blocks the human JMJD2A Tudor domain | O75164 | AlphaScreen JMJD2A-Tudor / H3K4me3 peptide binding | Potency, µM (doses to about 114 µM), usual class: inhibitors | 390,000 compounds, 4.4% hits | AID 504339; also: nearly all actives have a fitted effect of over 50% in size
L3MBTL1 inh – blocks human L3MBTL1; Q9Y468; AlphaScreen L3MBTL1–H3K9me1 peptide binding; Potency, µM (series often up to 57.1 µM), hits mostly inhibitors; 230,000 compounds, 0.66% hits; also: nearly all actives have a fitted effect of over 60% in size
Target sequence (Q9Y468 whole entry, looked up): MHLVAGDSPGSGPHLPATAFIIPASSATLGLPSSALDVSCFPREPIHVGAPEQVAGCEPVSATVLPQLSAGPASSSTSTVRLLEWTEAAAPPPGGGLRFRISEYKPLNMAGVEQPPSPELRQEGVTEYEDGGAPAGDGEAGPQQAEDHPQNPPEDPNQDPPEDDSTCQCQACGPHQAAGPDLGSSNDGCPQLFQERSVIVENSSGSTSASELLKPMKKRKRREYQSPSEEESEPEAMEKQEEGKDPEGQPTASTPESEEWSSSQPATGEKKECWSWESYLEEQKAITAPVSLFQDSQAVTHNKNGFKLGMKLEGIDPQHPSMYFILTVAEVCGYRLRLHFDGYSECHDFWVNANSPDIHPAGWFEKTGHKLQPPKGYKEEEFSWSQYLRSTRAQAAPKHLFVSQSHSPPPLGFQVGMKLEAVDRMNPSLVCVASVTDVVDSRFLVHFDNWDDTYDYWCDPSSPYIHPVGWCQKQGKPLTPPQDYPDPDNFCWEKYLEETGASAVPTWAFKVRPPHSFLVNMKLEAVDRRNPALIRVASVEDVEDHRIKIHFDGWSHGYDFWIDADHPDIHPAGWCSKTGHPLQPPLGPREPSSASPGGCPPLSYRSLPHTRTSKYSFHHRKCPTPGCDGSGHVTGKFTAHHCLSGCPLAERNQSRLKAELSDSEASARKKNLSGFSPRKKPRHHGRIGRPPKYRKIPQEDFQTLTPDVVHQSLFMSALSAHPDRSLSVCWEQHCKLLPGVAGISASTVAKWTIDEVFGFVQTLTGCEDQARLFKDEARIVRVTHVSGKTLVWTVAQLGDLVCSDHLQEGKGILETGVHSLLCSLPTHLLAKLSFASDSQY
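AlphaScreen proximity signal between nickel-chelate acceptor and streptavidin donor beads (final 10 ug/mL) reports binding of 50 nM L3MBTL1 to 75 nM biotin-H3 K9me1 peptide; complex incubated with compounds 30 min at room temperature; cefsulodin titration as control.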
BAZ2B block – inhibitors of human BAZ2B bromodomain; Q9UIF8; AlphaScreen BAZ2B-H3K14Ac peptide displacement; Potency, µM (top dose mostly 114 µM), most hits filed as inhibitors; 360,000 compounds, 4.4% hits; also: nearly all actives have a fitted effect of over 60% in size
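In this displacement format the biotinylated H3(5-23) peptide acetylated at Lys14 serves as ligand at 50 nM, with BAZ2B at 50 nM in PBS pH 7.4 containing 0.01% Tween-20. Donor and acceptor beads are 10 ug/mL final.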
A number is an active result; – = inactive; ? = inconclusive; · = no result given; ! = not confirmed by another sample. Compounds with a hit are over-represented: about 5.7% of the library has one in this group of screens. Unless noted, calls follow the shape of the dose curve; as a rule, active = well fitted inhibition curve with a large enough effect; inconclusive = small, poorly fitted or top-dose-only effect; inactive = no such curve, though single readings can be large or run the other way.

SMILES	HP1b chromo inh	PI5P4Ka inh	JMJD2E inh	JMJD2A Tudor inh	L3MBTL1 inh	BAZ2B block
Cc1ccccc1NC(=O)CSc1nc(N)c2c3c(sc2n1)CSC(C)(C)C3	79µM	–	–	–	–	?
Cc1cnc(C(=O)Nc2ccc(C)c(S(=O)(=O)N(C)C)c2)cn1	–	–	–	50µM	–	–
CCCCNC(=O)CCC(=O)N1CCN(C(c2ccccc2)c2ccccc2)CC1	–	–	·	–	–	79.4µM
CCNC(=O)C1CC(=O)N(Cc2ccc3c(c2)OCO3)C(=Nc2ccc(OCC)cc2)S1 (configuration not stated)	–	–	–	–	–	50µM
COc1cc(C(=O)NCCSc2ccccc2)cc(OC)c1OC	–	–	·	–	–	–
NS(=O)(=O)c1ccc(NC(=O)c2c(F)cccc2Cl)cc1	–	–	–	–	–	–
CCOc1ccc(NC(=O)c2ccc3c(SCC(=O)O)c4c(nc3c2)CCCC4)cc1	–	–	–	–	–	–
O=C(Cc1ccccc1)N[C@@H](Cc1ccccc1)C(=O)O	–	–	–	–	–	–
CC1CCCN(c2ncnc3c2cnn3-c2ccc(F)cc2)C1 (configuration not stated)	–	·	·	–	·	–
CN(c1ccccc1)S(=O)(=O)c1cccc(C(=O)NCCc2ccc(O)c(O)c2)c1	?	?	14.1µM	12.6µM	?	–
Cc1ccc(SCC(=O)Nc2ccc(O)c(-c3nc4cc(C)ccc4o3)c2)cc1	–	·	·	–	·	–
Brc1ccc(OCc2ccccc2)c(CNCc2ccncc2)c1	–	·	–	?	–	79µM
CCCCC1=CC2=CC(=O)C(C)(OC(=O)CC)C(=O)C2=CN1CCCCO (configuration not stated)	–	–	12.6µM!	–	·	–
COc1ccccc1NC(=O)CCC(=O)Nc1cc(OC)c(NC(=O)c2cccs2)cc1OC	–	–	·	79.4µM	·	–
COC(=O)[C@@]12CCCN1[C@H](c1ccc(-c3ccccc3)cc1)[C@H]1C(=O)N(C)C(=O)[C@H]12	–	–	·	79µM	–	–
Cc1cc(Cl)ccc1C(O)c1ncc(-c2ccc(Cl)cc2)[nH]1 (configuration not stated)	·	–	·	·	·	·
O=C1N=C(N2CCCC2)S/C1=C\c1ccccc1	–	–	–	56µM	–	–
CCSc1nnc(NC(=O)C2CC(=O)N(Cc3ccc(C)cc3)C2)s1 (configuration not stated)	–	–	–	–	–	–
COc1ccc(/C=C2\CCC/C(=C\C=N\N(C)C)C2=O)cc1	?	–	–	32µM	?	32µM
CC(NS(C)(=O)=O)C(c1cccs1)N1CCN(Cc2ccccc2)CC1 (configuration not stated)	–	–	–	–	–	–
CCN(CC)/C(Sc1ccccc1)=C(\C(Cl)=C(Cl)Cl)[N+](=O)[O-]	–	–	–	–	·	50µM
CCOc1ccccc1N(CC(=O)N1CCN(Cc2ccccc2)CC1)S(=O)(=O)c1ccccc1	·	–	·	·	·	·
Cc1ccc(N2CC(=O)N(NC(=O)c3sc4nc(C)cc(C)c4c3N)CC2=O)cc1	–	–	?	?	·	–
O=C(NCc1ccco1)c1ccc2c(c1)N(Cc1ccc(F)cc1)C(=O)c1ccccc1S2(=O)=O	–	·	·	–	·	–
COc1cc(OC)c2c(-c3ccccc3)cc(=O)oc2c1C(CCN1CCCC(C)C1)c1ccc(N(C)C)cc1 (configuration not stated)	?	–	–	11µM	·	16µM
SMILES	HP1b chromo inh	PI5P4Ka inh	JMJD2E inh	JMJD2A Tudor inh	L3MBTL1 inh	BAZ2B block
Cc1ccccc1N1CCN(Cc2c[nH]c3ccccc23)CC1	?	·	–	5µM	·	?
COc1ccc(N2CC(NC(=O)Cc3cccs3)CC2=O)cc1OC (configuration not stated)	–	·	·	–	·	–
CCn1cc(C(=O)NCc2ccccc2Cl)c(=O)c2cc(S(=O)(=O)N3CCc4ccccc4C3)ccc21	–	·	·	–	·	·
CCOC(=O)N1CCN(C2=C(NS(=O)(=O)c3ccc(Br)cc3)C(=O)c3ccccc3C2=O)CC1	·	–	·	·	·	·
COc1ccc(C2CC2/C(=N/O)c2ccccn2)cc1 (configuration not stated)	–	–	–	–	–	–
O=C(Nc1ccccc1C(=O)O)c1ccc(CN2C(=O)c3ccccc3C2=O)cc1	–	-53	·	–	–	–
CCN(CC)c1ccc(/C=N/N2CCOCC2)c(O)c1	–	–	?	–	–	–
Cc1nn(CCc2n[nH]c(=S)n2C)c(C)c1Br	–	·	–	7.1µM	·	–
